This note sets out measurements from PubChem BioAssay (Tox21).

Several values for one entry are separate records, joined by “and”; a condition that tells them apart may be missing. Identical values can stand only once. Inconclusive results are not listed. More than one record can exist for a structure, and the calls need not agree. Activity calls are given as the source filed them. Unless noted, calls follow the shape of the dose curve; as a rule, active = well fitted curve in the direction sought with a large enough effect in the repeat runs; inconclusive = weak or mixed curves; inactive = no such curve, though single readings can be large; an effect the other way counts as inactive or inconclusive.

A short description of test [1]: A CellTox Green Cytotoxicity Assay to monitor cytotoxicity in HepG2 cells - 0 hour (AID 1224882). Also: nearly all actives have a fitted effect of over 35% in size. An outline of the steps:
(§1)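 Real-time, homogeneous cytotoxicity readout: dead-cell DNA staining by CellTox Green in HepG2 monolayers, fluorescence measured at timed intervals up to 40 h of continuous compound exposure.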

Test [2] in a line: A CellTox Green Cytotoxicity Assay to monitor cytotoxicity in HepG2 cells - 32 hour (AID 1224883). Also: nearly all actives have a fitted effect of over 50% in size. Also: potency is read from the fitted curve at half-maximal effect. An outline of the steps: as §1
A short description of test [3]: qHTS RealTime-Glo MT Cell Viability Assay in HepG2 cells - 16 hour (AID 1224885). Also: nearly all actives have a fitted effect of over 50% in size. Also: potency is read from the fitted curve at half-maximal effect. An outline of the steps:
(§2)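 Cells + NanoLuc/prosubstrate dispensed (600 cells/well) → 5 h at 37 C/5% CO2 → compounds in DMSO transferred → 40 h incubation at 37 C, luminescence read at 0, 8, 16, 24, 32, 40 h.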

The nature of test [4]: qHTS RealTime-Glo MT Cell Viability Assay in HEK293 cells - 24 hour (AID 1224886). Also: nearly all actives have a fitted effect of over 50% in size. Also: potency is read from the fitted curve at half-maximal effect. The essentials: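 Tox21 10K qHTS, HEK293, 600 cells/well, RealTime-Glo reagent co-dispensed with cells; 5 h preincubation, compound by pintool, 37 C, luminescence at 0–40 h.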
Test [5] in a line: qHTS RealTime-Glo MT Cell Viability Assay in HEK293 cells - 8 hour (AID 1224887). Also: nearly all actives have a fitted effect of over 50% in size. Also: potency is read from the fitted curve at half-maximal effect. The essentials:
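Nonlytic bioluminescent viability monitoring. HEK293 at 600 cells/well with reagent; 5 h settle; compound transfer by pintool; plates held at 37 C and read at set time points.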

Test [6] in a line: A CellTox Green Cytotoxicity Assay to monitor cytotoxicity in HEK293 cells - 16 hour (AID 1224888). Also: nearly all actives have a fitted effect of over 35% in size. Also: potency is read from the fitted curve at half-maximal effect. An outline of the steps:
(§3)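 Cytotoxicity was tracked continuously in HEK293 cells by a DNA-binding dye excluded from viable cells. Compounds were transferred in DMSO 5 h after seeding; fluorescence was recorded at intervals up to 40 h.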

Test [7] can be described thus: qHTS RealTime-Glo MT Cell Viability Assay in HepG2 cells - 0 hour (AID 1224889). Also: nearly all actives have a fitted effect of over 50% in size. An outline of the steps:
as §2

Test [8] can be described thus: A CellTox Green Cytotoxicity Assay to monitor cytotoxicity in HepG2 cells - 8 hour (AID 1224890). Also: nearly all actives have a fitted effect of over 45% in size. Also: potency is read from the fitted curve at half-maximal effect. The essentials: as §1
Test [9] can be described thus: qHTS assay to identify small molecule antagonists of the estrogen receptor alpha (ER-alpha) signaling pathway using the BG1 cell line in the presence of 0.1 nM 17-beta-estradiol - cell viability counter screen (AID 1259241). Also: nearly all actives have a fitted effect of over 40% in size. Also: potency is read from the fitted curve at half-maximal effect. An outline of the steps: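 Following 5 days in phenol red-free medium with charcoal-stripped serum, VM7Luc4E2 cells received test compounds alongside 0.1 nM 17beta-estradiol (final) at 37C for 22 hr. Live cells were then quantified via protease-substrate fluorescence.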

A short description of test [10]: qHTS assay to identify small molecule antagonists of the androgen receptor (AR) signaling pathway using the MDA cell line in the presence of 0.5 nM R1881 - cell viability counter screen (AID 1259242). Also: nearly all actives have a fitted effect of over 45% in size. Also: potency is read from the fitted curve at half-maximal effect. An outline of the steps: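 Cytotoxicity toward MDA-kb2 cells is measured by CellTiter-Fluor live-cell protease fluorescence after 16 hr compound exposure at 37C in the presence of 0.5 nM R1881 stimulator.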

Test [11] concerns the target Androgen receptor (Homo sapiens) (UniProt P10275). The experiment in a line: qHTS assay to identify small molecule antagonists of the androgen receptor (AR) signaling pathway using the MDA cell line in the presence of 0.5 nM R1881 (AID 1259243). Also: nearly all actives have a fitted effect of over 50% in size. The essentials: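 Steps: seed MDA-kb2 cells, incubate 5 hr at 37C; pin-transfer compounds in DMSO; add R1881 to 0.5 nM final; incubate 16 hr; add ONE-Glo, wait 30 min at room temperature; read luminescence.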

For test [12], the target named is Estrogen receptor (Homo sapiens) (UniProt P03372). The experiment in a line: qHTS assay to identify small molecule antagonists of the estrogen receptor alpha (ER-alpha) signaling pathway using the BG1 cell line in the presence of 0.1 nM 17-beta-estradiol (AID 1259244). Also: nearly all actives have a fitted effect of over 50% in size. Also: potency is read from the fitted curve at half-maximal effect. The essentials:
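After 5 days in hormone-depleted medium (charcoal-stripped serum, no phenol red), VM7Luc4E2 cells were seeded, incubated 24 h, then co-treated with compound and 0.1 nM (final) estradiol for 22 h before luminescence detection.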

A short description of test [13]: qHTS assay to identify small molecule phospholipidosis (PLD) inducers (AID 1259344; active = well fitted curve in the direction sought with a large enough effect; an effect the other way counts as inactive or inconclusive). The essentials: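 Quantitative HTS in HepG2: compound plus LipidTOX Red dye for 24 h, paraformaldehyde fixation with Hoechst 33342, widefield high-content imaging; amiodarone as positive and DMSO as negative control.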
Test [14] is described as follows: qHTS assay to identify small molecule HDAC inhibitors - cell viability counter screen (AID 1259365). An outline of the steps: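 HCT-116 wild-type, overnight attachment; 2hr drug exposure, 37C; CellTiter-Glo luminescent ATP readout after 30min RT.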
The nature of test [15]: qHTS assay to identify small molecule agonists of the sonic hedgehog signaling (Shh) pathway - cell viability counter screen (AID 1259366). Also: nearly all actives have a fitted effect of over 50% in size. Also: potency is read from the fitted curve at half-maximal effect. The essentials: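 Compounds in DMSO were pin-transferred onto 3T3 Gli1-Luc cells that had settled 4hr; plates then stood 24hr at 37C and 5% CO2. One hour before the end, CellTiter-Fluor was added and fluorescence recorded.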
A short description of test [16]: qHTS assay to identify small molecule antagonists of the sonic hedgehog signaling (Shh) pathway - cell viability counter screen (AID 1259367). Also: nearly all actives have a fitted effect of over 55% in size. Also: potency is read from the fitted curve at half-maximal effect. The essentials:
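Seed 3T3 Gli1-Luc cells at 2,000 per well; incubate 4 hr; add compound in DMSO, then conditioned medium; incubate at 37C with 5% CO2; add CellTiter-Fluor after 23 hr; read fluorescence 1 hr later.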

Test [17] can be described thus: qHTS assay to identify small molecule agonists of the sonic hedgehog signaling (Shh) pathway (AID 1259368; calls by dose curve; also: nearly all actives have a fitted effect of over 15% in size; also: potency is read from the fitted curve at half-maximal effect). An outline of the steps:
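Steps: seed 3T3 Gli1-Luc cells, incubate 4 hr at 37 C, pin-transfer compounds in DMSO alongside a positive control, incubate 24 hr, add luciferase detection reagent, wait 30 min at room temperature, read luminescence.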

Test [18] can be described thus: qHTS assay to identify small molecule antagonists of the sonic hedgehog signaling (Shh) pathway (AID 1259369; calls by dose curve; also: nearly all actives have a fitted effect of over 45% in size; also: potency is read from the fitted curve at half-maximal effect). The essentials:
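Inhibition of Shh signalling is measured as reduced Gli1-response-element firefly luciferase output in an NIH/3T3-derived stable reporter clone stimulated with conditioned medium for 24hr.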

Test [19] is described as follows: A CellTox Green Cytotoxicity Assay to monitor cytotoxicity in HEK293 cells - 8 hour (AID 1224884). Also: nearly all actives have a fitted effect of over 35% in size. An outline of the steps: as §3
Test [20] is described as follows: qHTS assay to identify small molecule HDAC inhibitors (AID 1259364). Also: nearly all actives have a fitted effect of over 45% in size. Also: potency is read from the fitted curve at half-maximal effect. An outline of the steps:
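Homogeneous cell-based luminescent assay of endogenous class I/II HDAC activity; HCT-116 cells, 2 h compound exposure, 30 min HDAC-Glo development at RT.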
% is scaled to controls: 0 for no effect and ±100 for the full control effect.

Sequence of Estrogen receptor (Homo sapiens) (P03372 whole entry, looked up): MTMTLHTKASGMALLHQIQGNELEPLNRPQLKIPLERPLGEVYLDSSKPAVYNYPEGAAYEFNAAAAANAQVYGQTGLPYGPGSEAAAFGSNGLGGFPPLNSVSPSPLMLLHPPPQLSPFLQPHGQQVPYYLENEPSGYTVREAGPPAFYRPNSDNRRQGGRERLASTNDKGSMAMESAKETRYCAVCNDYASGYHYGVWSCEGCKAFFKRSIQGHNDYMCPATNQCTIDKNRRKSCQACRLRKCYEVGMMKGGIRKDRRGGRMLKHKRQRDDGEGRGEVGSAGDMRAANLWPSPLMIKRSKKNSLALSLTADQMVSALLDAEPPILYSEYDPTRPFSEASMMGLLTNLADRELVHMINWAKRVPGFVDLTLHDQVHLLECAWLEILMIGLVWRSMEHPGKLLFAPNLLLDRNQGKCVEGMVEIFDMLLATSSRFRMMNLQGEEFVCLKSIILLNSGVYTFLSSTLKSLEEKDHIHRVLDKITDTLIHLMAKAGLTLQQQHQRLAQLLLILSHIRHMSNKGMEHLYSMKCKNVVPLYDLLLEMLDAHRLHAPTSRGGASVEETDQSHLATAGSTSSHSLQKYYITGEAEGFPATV
Sequence of Androgen receptor (Homo sapiens) (P10275 whole entry, looked up): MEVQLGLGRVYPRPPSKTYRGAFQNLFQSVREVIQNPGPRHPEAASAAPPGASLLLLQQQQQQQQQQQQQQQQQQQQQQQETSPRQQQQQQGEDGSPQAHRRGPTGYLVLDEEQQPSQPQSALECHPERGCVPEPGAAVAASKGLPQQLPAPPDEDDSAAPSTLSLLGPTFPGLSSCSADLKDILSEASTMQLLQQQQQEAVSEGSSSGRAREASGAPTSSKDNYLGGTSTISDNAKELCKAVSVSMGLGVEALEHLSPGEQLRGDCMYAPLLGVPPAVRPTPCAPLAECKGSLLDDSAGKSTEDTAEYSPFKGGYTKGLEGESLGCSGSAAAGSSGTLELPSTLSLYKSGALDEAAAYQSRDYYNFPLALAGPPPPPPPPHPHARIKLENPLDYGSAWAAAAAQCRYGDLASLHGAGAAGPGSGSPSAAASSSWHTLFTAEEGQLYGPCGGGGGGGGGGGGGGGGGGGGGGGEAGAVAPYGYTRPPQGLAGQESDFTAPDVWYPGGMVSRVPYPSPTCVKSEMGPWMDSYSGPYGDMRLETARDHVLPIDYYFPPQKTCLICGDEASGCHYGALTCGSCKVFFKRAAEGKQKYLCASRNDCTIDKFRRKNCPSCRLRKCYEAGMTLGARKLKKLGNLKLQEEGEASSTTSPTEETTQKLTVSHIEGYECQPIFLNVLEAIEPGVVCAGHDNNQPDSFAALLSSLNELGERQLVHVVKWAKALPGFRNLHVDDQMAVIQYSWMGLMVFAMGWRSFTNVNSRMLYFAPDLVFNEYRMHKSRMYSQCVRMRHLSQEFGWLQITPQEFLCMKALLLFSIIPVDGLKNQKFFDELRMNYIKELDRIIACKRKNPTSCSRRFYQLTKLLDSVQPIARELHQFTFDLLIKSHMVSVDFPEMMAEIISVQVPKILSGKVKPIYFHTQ

In the case of `O=C(O)Cc1ccccc1Nc1c(Cl)cccc1Cl`, the Potency result in test [1], in test [2], in test [3], in [4], in [5] and in test [6] was “inactive” each time. Besides, the Potency entry in test [7], in [8], in test [9], in [10], in test [11] and in test [12] was “inactive” each time. The Potency result in test [13], in test [14], in [15], in test [16], in test [17] and in test [18] was “inactive” throughout.
For the compound `Cc1cc(-c2ccc(N=Nc3cc(S(=O)(=O)O)c4ccccc4c3N)c(C)c2)ccc1N=Nc1cc(S(=O)(=O)O)c2ccccc2c1N`, the Potency result in [1], in test [2], in test [19], in test [5], in [6] and in test [7] was “inactive” throughout. The Potency result in [8], in test [9], in test [20], in test [14], in test [15] and in [16] was “inactive” each time. In [17], the Potency result was “inactive”. In addition, in test [12], the Potency is 7.74 µM (active).
As for `Nc1nc(-c2ccccc2)cs1`, the Potency entry in test [1], in test [2], in test [3], in [4], in [5] and in test [6] was “inactive” throughout. Also, the Potency entry in [7], in test [8], in test [9], in test [10], in test [14] and in test [15] was “inactive” in each case. Besides, the Potency result in test [17] and in test [18] was “inactive” in each case. Moreover, in [20], the Potency was 21.6 µM (active).
With `COC(=O)Nc1nc2ccc(C(=O)c3ccccc3)cc2[nH]1`, the Potency entry in test [1], in [2], in test [3], in [6], in test [7] and in test [8] was “inactive” throughout. Also, the Potency entry in test [9], in [10], in [11], in test [12], in test [14] and in test [17] was “inactive” in each case. Moreover, the Potency in test [16] is 3.35 µM (active).
In the case of `CCC(=O)C(=O)CC`, the Potency result in test [1], in test [2], in [19], in test [5], in [6] and in test [7] was “inactive” in each case. Moreover, the Potency entry in test [8], in [9], in test [10], in [20], in test [14] and in [15] was “inactive” throughout. Also, the Potency entry in test [16], in [17] and in test [18] was “inactive” each time.
Turning to `COc1ccc(NC(=O)CC(C)=O)cc1`, the Potency result in test [1], in test [2], in test [19], in test [4], in test [5] and in test [7] was “inactive” in each case. Moreover, the Potency result in test [8], in test [9], in test [10], in [14], in test [15] and in test [17] was “inactive” throughout. Besides, in test [18], the Potency entry was “inactive”.
Take `COc1cccc2c1C(=O)c1c(O)c3c(c(O)c1C2=O)C[C@@](O)(C(C)=O)C[C@@H]3O[C@H]1C[C@H](N)[C@H](O)[C@H](C)O1`: the Potency result in test [1], in [7], in [20], in test [14] and in test [17] was “inactive” each time. In addition, the Potency result in [2] was “inactive and 30.1 nM (active)”; in [3], 43.9 µM (active) and 23.9 µM (active); in [4], 110 nM (active) and 4.8 nM (active); in [5], 15.6 µM (active) and 21.3 µM (active); in test [6], 39.1 µM (active); in test [8], 55.3 µM (active). In addition, the Potency in [9] was 30.8 µM (active) and 13.3 µM (active); in test [10] it was 48.9 µM (active); in test [15], 615 nM (active) and 2.11 µM (active); in test [16], 1.09 µM (active) and 1.88 µM (active); in test [18], 0.0194 µM (active). Moreover, in test [13], the PLD induction was -3.33% [at 7.66 µM] (inactive).
Take `COc1cc(/C=C/c2ccccc2)oc(=O)c1`: the Potency entry in [1], in test [2], in test [19], in test [5], in test [6] and in [7] was “inactive” in each case. Moreover, the Potency entry in test [8], in test [9], in test [10], in test [12], in test [14] and in test [15] was “inactive” throughout. Besides, the Potency entry in test [16] and in [18] was “inactive” throughout. Besides, the values for the Potency in test [20] and in test [17] were 11.2 µM (active) and 2.52 µM (active), respectively.
